Source: PubChem BioAssay (The Scripps Research Institute Molecular Screening Center)
The list is not random: actives were taken first. Their share in the collection is about 3.5%.
TEAD-YAP inh: TEAD-YAP interaction inhibition. HEK-TIYL cells, TEAD-Gal4/YAP UAS-luciferase luminescence. inhibition, % at 9.12 µM. 1.4% of 640,000 active; in the data active = inhibition above about 32%;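 note: 0% = median of test compound wells and 100% = reference inhibitor wells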
GPR151 activ: activates the human receptor GPR151. 1% of 650,000 active. AID 1508602. activation, % at 11.2 µM. PathHunter beta-arrestin GPR151 cells, luminescence; in the data active = activation above about 4.9%;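 note: 0% = median of compound wells and 100% = cells with positive control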
FBW7 act: activators of human E3 ligase FBW7. Q969H0. AlphaScreen FBW7–phospho-cyclin E peptide binding, activator screen. normalized activity (activation), % at 26.1 µM. 0.13% of 650,000 active. AID 1259310; in the data active = normalized activity above about 1.9%;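 note: purified mutant Fbw7 with reduced substrate affinity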
MITF primary: human MITF inhibition, primary screen. O75030. inhibition, % at 2.6 µM. AID 1259374. AlphaScreen MITF homodimerization, bead proximity signal. 0.91% of 650,000 active; in the data active = inhibition above about 50%;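 note: 0% = vehicle wells with protein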
Target sequence (O75030 whole entry, looked up): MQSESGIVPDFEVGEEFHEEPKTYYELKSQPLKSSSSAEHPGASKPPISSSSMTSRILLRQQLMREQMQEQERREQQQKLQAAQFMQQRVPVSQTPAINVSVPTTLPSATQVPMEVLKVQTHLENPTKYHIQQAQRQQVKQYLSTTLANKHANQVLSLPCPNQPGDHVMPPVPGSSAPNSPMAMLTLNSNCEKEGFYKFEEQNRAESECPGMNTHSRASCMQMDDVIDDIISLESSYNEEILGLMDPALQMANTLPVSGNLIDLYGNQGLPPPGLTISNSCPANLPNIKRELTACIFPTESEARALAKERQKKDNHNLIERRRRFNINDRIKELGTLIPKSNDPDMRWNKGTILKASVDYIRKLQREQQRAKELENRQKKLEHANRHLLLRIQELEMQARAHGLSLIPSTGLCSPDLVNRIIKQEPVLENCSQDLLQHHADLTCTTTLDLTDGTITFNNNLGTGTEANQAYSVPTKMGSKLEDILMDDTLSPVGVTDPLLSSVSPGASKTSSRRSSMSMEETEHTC
GPR151 conf act: confirmation of human GPR151 activators; shares compounds with GPR151 activ; GPR151 PathHunter beta-arrestin cells, luminescence, 90 min; % of EA-reagent control over plate median; activation, % at 11.2 µM; 6,700 tested, under 10 active; AID 1508609;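 active = mean percent activation across replicates above the confirmation screen cutoff of 4.91%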
GPR119 ag: activates human GPR119 in a GPR151 counter-screen | shares compounds with GPR151 activ | GPR119 PathHunter beta-arrestin cells, luminescence, 90 min; 0 = compound-well median, 100 = enzyme-acceptor control | activation, % at 11.2 µM | 0.3% of 6,700 active;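 active = mean percent activation in the counterscreen above 29.09%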;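 note: counterscreen on off-target GPR119 to flag nonselective hits from the GPR151 activator screen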
The depositor's hits bear a star; / = no result shown.

SMILES | TEAD-YAP inh | GPR151 activ | FBW7 act | MITF primary | GPR151 conf act | GPR119 ag
CCCCSc1nnc2c(n1)OC(C)(C)Nc1ccccc1-2 | 4 | 5.1* | 0 | 9 | 0 | 3
c1ccc(Nc2nc(-c3ccc(N4CCOCC4)nc3)nc3c2ncn3-c2ccccc2)cc1 | -1 | 0 | 0 | 5 | / | /
CCN1CCN(CCOc2ccc(C(=O)c3ccccc3)cc2)CC1 | -3 | -1 | 0 | 41 | / | /
COc1ccc(CSc2nnc(COc3ccc(C)c(C)c3)n2-c2ccccc2)cc1 | -2 | 0 | 1 | 10 | / | /
c1ccc(Oc2ccc(-c3[nH]c(-c4ccccc4)nc3-c3ccccc3)cc2)cc1 | 0 | 5.3* | 0 | 5 | 1 | 5
NC(=O)C1CCN(C(c2ccco2)c2sc3nc(-c4ccco4)nn3c2O)CC1 (stereo not given) | 0 | 1 | 0 | 0 | / | /
C=CCOc1ccccc1CN1CCc2nnc(CNC(=O)C3CCC(=O)N3)n2CC1 (stereo not given) | -7 | 5.6* | 0 | 7 | 1 | 11
Cn1nc(CC(=O)Nc2cccc(O)c2)c2ccccc2c1=O | 5 | 1 | 0 | -7 | / | /
CCCNC(=O)Cn1cnc2sc(C(=O)N3CCN(c4ccccc4)CC3)c(C)c2c1=O | -4 | 3 | 0 | 3 | / | /
COc1ccc(C2=CC(c3ccc(F)cc3)n3ncnc3N2)cc1 (stereo not given) | -14 | -2 | 0 | -1 | / | /
COc1ccc(C(=O)Cn2c(N3CCOCC3)nc3c2c(=O)n(C)c(=O)n3C)cc1 | -16 | 1 | 0 | -9 | / | /
C=CCSc1nnc2c(n1)OC(/C=C/c1ccc([N+](=O)[O-])o1)Nc1ccc(Br)cc1-2 (stereo not given) | 27 | 9.1* | 0 | 32 | 2 | 9
CCN1CCN(C(c2cccc(C#N)c2)c2nnnn2Cc2ccccc2)CC1 (stereo not given) | -3 | -1 | 0 | 3 | / | /
COc1cc(C(=O)O/N=C(\N)c2ccc(Br)cc2)cc(OC)c1OC | 0 | 6.6* | 0 | 13 | 0 | -10
C/C(=N/NC(=O)c1n[nH]c2c1CCCC2)c1cccc(O)c1 | 23 | 0 | 0 | -3 | / | /
COc1cccc(-c2noc(CCC(=O)NC(C)C)n2)c1 | -5 | 5.6* | 0 | -5 | -2 | -14
COc1ccc(-c2noc(N(C)CC(=O)N3CCN(c4ccccc4OC)CC3)n2)cc1 | -6 | 6.5* | 0 | 2 | 0 | -21
COc1ccc2[nH]c(C)c(CN(C)C)c(=O)c2c1 | 15 | 0 | 0 | -3 | / | /
C=CCNS(=O)(=O)c1cc(C(=O)Nc2cc(Cl)cc(Cl)c2)ccc1F | -16 | -2 | 0 | -9 | / | /
CC(=O)Oc1ccc(C(=O)c2ccccc2)c(OC(C)=O)c1 | 10 | 5.6* | 0 | 11 | 0 | -1
Cc1ccc(S(=O)(=O)N(CC(N)=O)Cc2cccc(C)c2)cc1 | 5 | 5.2* | 0 | 6 | 2 | 11
COc1ccc(C(=O)Nc2c(C)csc2C(=O)O)cc1 | -3 | 4.9* | 0 | 4 | -1 | 4
CO[C@H]1COC(=O)C/C=C/[C@H](C)[C@@H](OC)COC(=O)[C@@H](C)COC(=O)C/C=C/[C@@H]1C | / | 6.0* | 0 | -15 | 0 | 14
Cc1nc2c(C(=O)NC3CC3)cnn2c(C)c1Cc1cccc(Cl)c1 | 11 | -1 | 0 | 4 | / | /
COc1ccc(OC)c(C(C)NC(=O)c2ccccc2Cl)c1 (stereo not given) | 5 | 15* | 0 | 11 | 1 | 15
CCOc1ccc(CCN=C2NS(=O)(=O)C(c3ccc(C)cc3)=C2C)cc1OCC | 6 | 1 | 0 | 3 | / | /
CCOC(=O)C1=CN(C)C=C(C(=O)OCC)C1c1ccc(OC)c(OCc2ccccc2)c1 | -4 | 7.2* | 1 | -1 | 0 | 0
C=CCNC(=O)C(=O)NCC1OCCCN1S(=O)(=O)c1ccc(F)cc1C (stereo not given) | -3 | 7.3* | 0 | 0 | 0 | -6
Cc1cc(-c2n[nH]c(=S)n2-c2ccccc2)nn1C | 9 | 18* | 0 | 21 | 0 | 2
